Measured values reported in the supplement of paper PMC12339681.
Where a name gives a salt, the structure may show the parent alone.

What follows are compounds tested on PBMC-derived induced microglia-like cells (piMGLC) (assay: synaptosome phagocytic index relative to DMSO control (fraction of DMSO); higher = more phagocytosis). Conditions: concentration: 10 uM (2 uM for compounds listed in Table S2); pretreatment time: 24 h; assay time: 3 h.
Procedure: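 PBMC-derived induced microglia-like cells (piMGLCs) in 96-well plates were pretreated for 24 h with CNS-penetrant library compounds (MedChemExpress HY-L028), mostly at 10 uM; Table S2 lists 9 compounds at 2 uM. pHrodo-Red-labelled human iPSC-neuron synaptosomes (3 ug/well) were then added for 3 h, and cells were fixed and imaged by confocal microscopy. Phagocytic index (synaptosome area / cell count, CellProfiler) is a mean over 3 replicate wells on different plates, normalized to the DMSO control. Compounds leaving <10% of DMSO cell count were marked toxic and given no value.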
`COc1cn(-c2ccc(-n3cccn3)cc2F)nc(-c2ccnn2-c2ccccc2)c1=O` [Balipodect] showed a synaptosome phagocytic index of 0.835.
In the case of `CC(=O)OCC(=O)[C@@]1(O)[C@H](C)C[C@H]2[C@@H]3CCC4=CC(=O)C=C[C@]4(C)[C@@]3(F)[C@@H](O)C[C@@]21C` [Dexamethasone_acetate], the synaptosome phagocytic index is reported as 0.776.
Compound `COc1ccc(Cl)cc1C(=O)NCCc1ccc(S(=O)(=O)NC(=O)NC2CCCCC2)cc1` [Glibenclamide] has a synaptosome phagocytic index of 0.608.
For `NC(=O)N1c2ccccc2C=Cc2ccccc21` [Carbamazepine], the synaptosome phagocytic index was 0.865.
`CN(C/C=C/C#CC(C)(C)C)Cc1cccc2ccccc12` [Terbinafine] gave a synaptosome phagocytic index of 0.502.
`CCCC(CCC)C(=O)O` [Valproic_acid] gave a synaptosome phagocytic index of 0.68.
With `FC(F)(F)c1ccc(CNc2ccc(Cc3c[nH]c4ncc(Cl)cc34)cn2)cn1` [Pexidartinib_(hydrochloride)] the synaptosome phagocytic index was 0.976.
`O=C(CCCN1CCC(O)(c2ccc(Cl)cc2)CC1)c1ccc(F)cc1` [Haloperidol] was tested, and the synaptosome phagocytic index was 1.05.
`N#Cc1ccc(Cn2ccc(NC(=O)Cc3ccc(C4(C(F)(F)F)CC4)cc3)n2)nc1` showed a synaptosome phagocytic index of 1.06.
`CC1(C)O[C@@H]2[C@@H](CO[C@@]3(COS(N)(=O)=O)OC(C)(C)O[C@@H]23)O1` [Topiramate] showed a synaptosome phagocytic index of 1.08.
In the case of `CN(C)CCC[C@@]1(c2ccc(F)cc2)OCc2cc(C#N)ccc21` [Escitalopram_(oxalate)], the synaptosome phagocytic index is reported as 0.946.
`C#CCN[C@@H]1CCc2ccccc21` [Rasagiline_(mesylate)] was tested, and the synaptosome phagocytic index was 0.965.
`CC12CC3CC(C)(C1)CC(N)(C3)C2` [Memantine_(hydrochloride)] gave a synaptosome phagocytic index of 0.724.
`O=C1CCc2ccc(OCCCCN3CCN(c4cccc(Cl)c4Cl)CC3)cc2N1` [Aripiprazole] was tested, and the synaptosome phagocytic index was 0.885.
`CC1(C)S[C@@H]2[C@H](NC(=O)[C@H](N)c3ccc(O)cc3)C(=O)N2[C@H]1C(=O)O` [Amoxicillin_(sodium)] showed a synaptosome phagocytic index of 0.69.
With `CCN1CCN(Cc2ccc(Nc3ncc(F)c(-c4cc(F)c5nc(C)n(C(C)C)c5c4)n3)nc2)CC1` [Abemaciclib] the synaptosome phagocytic index was 0.228.
With `COc1ccc(-c2c(C)nn3c(C(F)(F)F)cc(C)nc23)c(F)c1F` the synaptosome phagocytic index was 0.98.
For `OC1(CN2CCC(COc3noc4cccc(O[C@@H]5CCOC5)c34)CC2)CCOCC1`, the synaptosome phagocytic index was 0.793.
`Clc1cccc(CN=C2Nc3ccccc3NC23CCNCC3)c1` [Liproxstatin-1] was tested, and the synaptosome phagocytic index was 1.31.
For `Nc1nnc(-c2cccc(Cl)c2Cl)c(N)n1` [Lamotrigine], the synaptosome phagocytic index was 1.3.
`O=C1NC(c2ccccc2)(c2ccccc2)C(=O)N1COP(=O)(O)O` [Fosphenytoin_(disodium)] was tested, and the synaptosome phagocytic index was 0.487.
For `CNCCCN1c2ccccc2CCc2ccccc21` [Desipramine_hydrochloride], the synaptosome phagocytic index was 1.13.
Compound `NC12CC3CC(CC(C3)C1)C2` [Amantadine_(hydrochloride)] has a synaptosome phagocytic index of 1.02.
`C[C@@H](c1ncncc1F)[C@](O)(Cn1cncn1)c1ccc(F)cc1F` [Voriconazole] showed a synaptosome phagocytic index of 0.893.
For `CC(=O)OCC[N+](C)(C)C` [Acetylcholine_(chloride)], the synaptosome phagocytic index was 0.587.
Work on `Nc1nc(NC2CC2)c2ncn([C@H]3C=C[C@@H](CO)C3)c2n1` [Abacavir_(sulfate)] yielded a synaptosome phagocytic index of 1.1.
`CC(C)(C)C(=O)NCCCC(=O)O` [Pivagabine] gave a synaptosome phagocytic index of 0.829.
Work on `CCN1CCN(Cc2ccc(-c3cc4c(N[C@H](C)c5ccccc5)ncnc4[nH]3)cc2)CC1` yielded a synaptosome phagocytic index of 0.0989.
With `Nc1nc(=O)[nH]cc1F` [Flucytosine] the synaptosome phagocytic index was 0.853.
In the case of `CN(C)C(=O)c1cc2cnc(Nc3ccc(N4CCNCC4)cn3)nc2n1C1CCCC1` [Ribociclib_succinate], the synaptosome phagocytic index is reported as 0.592.
`NC(=O)c1ccc(I)c([N+](=O)[O-])c1` [Iniparib] gave a synaptosome phagocytic index of 0.96.
`CCc1cc2c(cc1-c1cnn(CC(=O)N(C)C)c1)C(C)(C)c1[nH]c3cc(C#N)ccc3c1C2=O` gave a synaptosome phagocytic index of 0.394.
In the case of `COc1nccc(-c2c(-c3ccc(F)cc3)ncn2C2CCC(O)CC2)n1` (stereo not given), the synaptosome phagocytic index is reported as 0.995.
`CC(C)[C@H](NC(=O)c1ccc2ccccc2n1)C(=O)N[C@@H](CC(=O)O)C(=O)COc1c(F)cccc1F` showed a synaptosome phagocytic index of 1.14.
`CCCCCCCC(=O)c1c(O)cc(O)cc1CC(=O)OCC` [Cytosporone_B] showed a synaptosome phagocytic index of 0.114.
For `Cc1cc(-c2nncc3c(C(C)(C)C)c(OCc4ncnn4C)nn23)no1`, the synaptosome phagocytic index was 0.814.
`CC(C)(Sc1cc(C(C)(C)C)c(O)c(C(C)(C)C)c1)Sc1cc(C(C)(C)C)c(O)c(C(C)(C)C)c1` [Probucol] showed a synaptosome phagocytic index of 0.859.
`Nc1ncnc2c1ncn2[C@@H]1O[C@H](CO)[C@@H](O)[C@H]1O` [Adenosine] showed a synaptosome phagocytic index of 0.51.
`COC(=O)N[C@H](C(=O)N[C@@H](Cc1ccccc1)[C@@H](O)CN(Cc1ccc(-c2ccccn2)cc1)NC(=O)[C@@H](NC(=O)OC)C(C)(C)C)C(C)(C)C` [Atazanavir_(sulfate)] was tested, and the synaptosome phagocytic index was 0.81.
Compound `Oc1c(I)cc(Cl)c2cccnc12` [Clioquinol] has a synaptosome phagocytic index of 0.393.
